# PubChem BioAssay AID1852 (Sanford-Burnham Center for Chemical Genomics, 2009)
# In all, about 2,500 compounds went through this assay and about 1,100 (44%) were called active. The set was probably picked from earlier hits. The list shows a part of the results. Unmarked numbers belong to inactive results.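 The calls were made as follows: active = inhibition above 50% at 4 µM in the single-point screen; inactive = inhibition of 50% or less.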
# Assay: blockers of TNF-a NF-kB luciferase induction – cell-based, HEK293T NF-kB-Luc, luminescence, selectivity assay for NOD1/NOD2 signaling inhibitor project, primary screen (AID 1852)
# Details: TNF-a induced, 14 h, at 4 µM, stronger effect = higher value
row,SMILES,inhibition
1,O=c1oc2ccccc2c(Nc2ccc(F)cc2)c1[N+](=O)[O-],-32.2%
2,COc1ccc2cc3c(N)nn(C(=O)Cc4ccccc4OC)c3nc2c1,91% (active)
3,Cc1ccc(-n2c(C)c([N+](=O)[O-])c3ccc(O)cc32)cc1,40.4%
4,CC(=O)Nc1nc(C)c(-c2csc(Nc3ccc(O)cc3)n2)s1,58.5% (active)
5,CCOc1cccc(/C=C/c2ccc3cccc(O)c3n2)c1O,4.2%
6,O=C(c1ccc(S(=O)(=O)c2cccc(Cl)c2)c([N+](=O)[O-])c1)N1CCN(c2ccccn2)CC1,35.5%
7,COC(=O)c1ccc2c(c1)C(C)(C)C(/C=C/c1ccc(O)cc1)=[N+]2C,60.8% (active)
8,COCCOC(=O)c1[nH]c2c(c1C)C(=O)CC(c1cc(OC)c(OC)c(OC)c1)C2 (stereo not drawn),58.3% (active)
9,O=C(/C=C\c1ccco1)Nc1nc(-c2ccc3ccccc3c2)cs1,36.9%
10,O=C(N/N=C/c1ccccc1O)c1cccc2ccccc12,99.3% (active)
11,COc1ccc(C)cc1NC(=O)C1CCN(S(=O)(=O)c2cccc3nonc23)CC1,94.5% (active)
12,COc1ccc(C(=O)N/N=C(\c2ccccc2)c2ccccn2)cc1,46.3%
13,COC(=O)c1sccc1NC(=O)CSc1ccccc1NS(=O)(=O)c1cc(Cl)ccc1Cl,39%
14,Cc1cc(C(=O)N/N=C/c2cc(Br)ccc2OC(=O)c2ccccc2)n[nH]1,91.1% (active)
15,COc1ccc(Nc2nc(NCC3CCCO3)c3ccccc3n2)c(OC)c1 (stereo not drawn),31.4%
16,COc1ccc(-c2cn[nH]c2-c2ccc(O)cc2O)cc1,51% (active)
17,COc1cccc(CNc2ncnc3cc(Cl)ccc23)c1,49.2%
18,COc1ccc(-n2c(C)c([N+](=O)[O-])c3ccc(O)c(CN4CCCCC4)c32)cc1,28.8%
19,COc1ccc(C(=O)/C(C#N)=N/Nc2cccc([N+](=O)[O-])c2)cc1,87.9% (active)
20,Cc1c(Cl)cccc1NC(=S)NNc1ncc(C(F)(F)F)cc1Cl,28.7%

row,SMILES,inhibition
1,Cc1noc2ncnc(N3CCN(c4cccc(Cl)c4)CC3)c12,19%
2,COc1ccccc1Nc1nc(N)nc(CCl)n1,28%
3,N#Cc1c(-c2ccccc2)nc(SCc2cccc(C(F)(F)F)c2)[nH]c1=O,-14.5%
4,NC(=O)c1c(NC(=O)c2ccc([N+](=O)[O-])o2)sc2c1CCCC2,-24.9%
5,O=C(Nc1ccc(Cl)c(Cl)c1)Nc1ccc(Br)cc1F,106% (active)
6,N#Cc1ccsc1NC(=O)c1cccc([N+](=O)[O-])c1,20.9%
7,Cc1sc2nc(C3CC3)nc(SCC(=O)N3CCc4ccccc4C3)c2c1C,-10.4%
8,C=CCn1c(C)cc(C(=O)COc2ccc(C)nc2[N+](=O)[O-])c1C,30%
9,Clc1c(Cl)c(Cl)c2n[nH]nc2c1Cl,26.8%
10,Fc1ccc(Sc2nc(-c3ccccc3)nnc2C(F)(F)F)cc1,40.3%
11,Cc1ccc(/C=C2/SC(=S)N(c3ccc(S(=O)(=O)Nc4nccs4)cc3)C2=O)cc1,21%
12,CCc1nnc(NC(=O)c2nc(S(=O)(=O)Cc3ccc(C)cc3)ncc2Cl)s1,71.9% (active)
13,Cc1cc(Cl)c(S(=O)(=O)N2CCN(c3ccc(F)cc3)CC2)cc1OCC(=O)NC1CCCCC1,69.7% (active)
14,CCCc1nnc(NC(=O)c2nc(S(=O)(=O)Cc3cccc(C)c3)ncc2Cl)s1,61.3% (active)
15,Cc1ccc(S(=O)(=O)N2CCN(CCC#N)CC2)cc1,44.4%
16,COc1ccc(OC)c(S(=O)(=O)N2CCN(c3ccccc3OC)CC2)c1,5%
17,COCC1CCN(C(=O)c2cc(COc3ccc4ncccc4c3)on2)CC1,40.2%
18,O=C(O)CCC(=O)Nc1cccc(-c2csc(-c3ccccc3)n2)c1,41.9%
19,C=CCn1c(O)c(N=NC(=S)Nc2ccc(OC)c(Cl)c2)c2ccccc21,-34.6%
20,Cc1ccc(C(=O)Nc2ccccc2N2CCCCC2)cc1[N+](=O)[O-],-17.9%

row,SMILES,inhibition
1,CCn1nc(C)c(C(=O)Nc2cc(Oc3cc(C)cc(C)c3)cc([N+](=O)[O-])c2)c1C,24.6%
2,O=c1nc(/C=C/c2ccccc2C(F)(F)F)cc(C(F)(F)F)[nH]1,-14.4%
3,Cc1sc2ncnc(Sc3nnnn3-c3ccc(Cl)cc3)c2c1C,87% (active)
4,O=C(CN(Cc1ccc(Cl)cc1)C(=O)CNS(=O)(=O)c1ccc(F)cc1)NCC1CCCO1 (stereo not drawn),38.4%
5,CCC(=O)N1CCN(c2ccc(NC(=O)c3cc4ccccc4o3)cc2Cl)CC1,101% (active)
6,COCCCn1c(=O)c2sccc2n(Cc2cccc(C)c2)c1=O,29.7%
7,Cc1nc2sc(C(N)=O)c(N)c2c2c1CCCC2,92.8% (active)
8,N#Cc1c(NC(=O)CSc2ncn[nH]2)sc2c1CCCC2,53.4% (active)
9,Cc1cc(C(=O)Nc2c(C)nn(Cc3c(Cl)cccc3Cl)c2C)no1,-34.2%
10,Cn1c(=NC(=O)CCl)sc2ccccc21,37.1%
11,CCCNc1c(NS(=O)(=O)c2ccc(Br)cc2)c(=O)oc2ccccc12,11.2%
12,Cc1ccc(C)c(OCc2cc(C(=O)NC3CCN(Cc4ccccc4)CC3)no2)c1,22.7%
13,O=C(Nc1ccncc1)c1c(F)cccc1F,59.3% (active)
14,COc1cccc(-c2nc(CS(=O)(=O)CC(=O)NCCc3ccccc3)c(C)o2)c1,11.1%
15,COC(=O)Cc1[nH]n(-c2nc3ccccc3s2)c(=O)c1C(C)=Nc1ccc(OC)cc1,30.8%
16,O=C(/C=C/c1ccc([N+](=O)[O-])cc1)Nc1cccc(C(=O)Nc2ccccc2C(=O)O)c1,65.5% (active)
17,O=C(CCl)Nc1cc(-c2ccccc2)nn1-c1ccccc1,-25.8%
18,COc1cccc(NC(=O)Nc2nc(-c3ccc(OC)c(OC)c3)cs2)c1,100% (active)
